In PubChem BioAssay (NCI) one finds growth data, which are given here for seven molecules.

Each structure is given as a SMILES string. The panel holds about 83,000 compounds, 20% with a hit somewhere; the sample as a whole holds those more often.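 Negative percent growth values reflect cell death: -40 means 40% of the cells present at the start died, and -100 means all died.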 Values without a mark were called inactive. Activity calls are given as the source filed them. Rule for the calls: active = growth percent below 10; inactive = the rest.

Assay in all cases: NCI-60 one-dose screen, 48 h (100 = growth as untreated, 0 = no growth, -100 = all killed)
Common to all, as to conditions: 10 µM unless noted

Experiment [1] deals with NCI-H23 lung.
Experiment [2] relates to NCI-H226 lung.
Experiment [3] deals with NCI-H322M lung.
Experiment [4] relates to HOP-62 NSCLC.
Experiment [5] concerns NCI-H460 lung.
In experiment [6] the test system is HOP-92 NSCLC.
Experiment [7] concerns NCI-H522 lung.
Experiment [8] concerns A549/ATCC NSCLC.
Experiment [9] concerns 786-0 renal.
The subject of experiment [10] is COLO 205 colon.
Experiment [11] concerns DU-145 prostate.
Experiment [12] relates to K-562 leukemia.
Experiment [13] concerns MALME-3M melanoma.
Experiment [14] concerns MDA-MB-231 breast.
Experiment [15] relates to RXF 393 renal.
For experiment [16], the system named is SF-268 CNS.
The test system of experiment [17] is SF-295 CNS.
For experiment [18], the system named is SF-539 CNS.
The subject of experiment [19] is UACC-257 melanoma.
In experiment [20] the test system is M14 melanoma.

Regarding `CC1(C)[C@@H](O)CC[C@]2(C)[C@H]3CC[C@@H]4[C@H]5[C@H](C(=O)/C=C/c6ccc(C(F)(F)F)cc6)CC[C@]5(CO)CC[C@@]4(C)[C@]3(C)CC[C@@H]12`, the growth in experiment [1] was 56.9%; in [2], 30%; in experiment [3], 80.7%; in [4], 97.4%; in experiment [5] it was 65.4%; in [6], 66%. Moreover, the growth in [7] is 60.6%; in experiment [8] it was 47.8%; in experiment [9] it was 64.9%; in [10], 73.8%; in experiment [11], 70.1%; in experiment [12], 32.9%. For the same molecule, the growth was 8.37% (active) in experiment [13]; 71.4% in [14]; 32.3% in experiment [15]; 75.5% in experiment [16]; 72.1% in experiment [17]; 55.1% in experiment [18]. In addition, the growth in experiment [19] is 67.4%; in experiment [20], 7.81% (active).

Take `CC(=O)c1c(C)[nH]c(-c2nc3ccc(N4CCN(C)CC4)cc3[nH]2)c1-c1ccc2c(c1)OCCO2`: the growth in [1] was 50.1%; in experiment [2], 47.9%; in experiment [3], 45.8%; in experiment [4], 33.7%; in experiment [5] it was 62.7%; in experiment [6], 39%. Moreover, the growth in experiment [7] is 48.7%; in experiment [8], 44%; in [9], 40.9%; in [10], 12.7%; in experiment [11], 74.3%; in [12] it was 31.2%. The growth in experiment [13] was 33.7%; in [14] it was 36%; in experiment [15], 49.2%; in experiment [16], 68.8%; in [17], 44.4%; in [18], 41.7%. For the same molecule, the growth in experiment [19] is 48.2%; in [20], 40.1%.

`COc1ccc(NC(=O)c2ccc3c(c2)nc(-c2cc4ccccc4[nH]c2=O)n3-c2cc(C(C)(C)C)[nH]n2)cc1`: the growth was 90.4% in [1]; 99% in experiment [2]; 91.7% in experiment [3]; 98.7% in [4]; 97.4% in experiment [5]; 90.8% in experiment [6]. Besides, the growth in experiment [7] was 72.8%; in [8] it was 93.7%; in experiment [9] it was 92.4%; in experiment [10], 96.4%; in experiment [11], 103%; in experiment [12], 82.4%. Moreover, the growth in experiment [13] is 101%; in experiment [14] it was 98.2%; in [15], 77.3%; in [16], 79.3%; in experiment [17], 89.9%; in experiment [18] it was 94.9%. The growth in experiment [19] was 97.7%; in [20], 96.1%.

Take `CCN1CCN(C(=O)[C@@]2(C)CC[C@]3(C)CC[C@]4(C)C(=CC(=O)[C@@H]5[C@@]6(C)CC[C@H](OCCC#N)C(C)(C)[C@@H]6CC[C@]54C)[C@@H]3C2)CC1`: the growth is 87.9% in experiment [1]; 89.9% in [2]; 106% in [3]; 100% in [4]; 99.9% in experiment [5]; 70.8% in experiment [6]. The growth in experiment [7] is 95.4%; in [8] it was 84.1%; in [9] it was 51%; in [10] it was 95.7%; in [11], 97%; in [12], 31.8%. Moreover, the growth was 65.3% in [13]; 97.5% in [14]; 85% in [15]; 90.4% in experiment [16]; 84% in experiment [17]; 80.4% in experiment [18]. Further, the growth in experiment [19] was 88.4%; in experiment [20] it was 96%.

For `COc1ccc(/C=C(\C#N)c2cc3ccccc3n2C(C)=O)cc1`, the growth in [1] was 88.3%; in experiment [2], 102%; in experiment [3], 94.6%; in experiment [4], 93.3%; in experiment [5] it was 92.4%; in [6], 99.2%. Also, the growth in [7] was 70%; in experiment [8], 83.5%; in [9], 96.9%; in [10], 97.3%; in experiment [11], 99.7%; in experiment [12], 25.1%. Moreover, the growth in experiment [13] is 83.8%; in experiment [14], 82%; in [15], 88.3%; in experiment [16] it was 97.3%; in experiment [17], 84%; in [18] it was 93.8%. The growth in experiment [19] was 99.6%; in [20] it was 70.7%.

With `C/C(=C(/c1ccccc1)c1ccc(N2C(=O)c3cccc4c(NCc5ccccc5)ccc(c34)C2=O)cc1)c1ccccc1`, the growth is 89.8% in [1]; 89.1% in experiment [2]; 97.6% in [3]; 100% in experiment [4]; 99.8% in experiment [5]; 89% in experiment [6]. Besides, the growth in experiment [7] was 93.1%; in [8] it was 92.6%; in [9], 103%; in experiment [10], 112%; in experiment [11], 101%; in experiment [12], 85.8%. Further, the growth in experiment [13] was 96.3%; in experiment [14], 96.1%; in experiment [15], 112%; in experiment [16] it was 102%; in experiment [17], 96.2%; in [18], 98.6%. The values for the growth in experiment [19] and in experiment [20] were 106% and 89.1%, respectively.

Turning to `Cn1cc(-c2csc(-c3cn(CCN)c4ccccc34)n2)c2cccnc21`, the growth was 59.3% in experiment [1]; 66.4% in experiment [2]; 70.9% in [3]; 40.1% in [4]; 24.8% in [5]; 37.6% in experiment [6]. Besides, the growth is 65.8% in experiment [7]; 40% in [8]; 46.7% in experiment [9]; 20.7% in experiment [10]; 75.6% in [11]; -44.3% (active) in experiment [12]. Also, the growth in experiment [13] was 68.2%; in [14], 45.7%; in experiment [15], 70.9%; in experiment [16], 64.4%; in [17], 58.6%; in experiment [18], 47.9%. Moreover, the growth is 78.1% in experiment [19] and 43.4% in [20].
